PubChem BioAssay (NCATS)
Where “and” joins values, the source holds several entries; their conditions need not be identical. Identical values can stand only once. Results filed as inconclusive are left out. A call without a number means that no potency is given here. Calls of active or inactive are those of the source. Unless noted, calls follow the shape of the dose curve; as a rule, active = well fitted curve in the direction sought with a large enough effect; inconclusive = small, poorly fitted or top-dose-only effect, or another doubt; inactive = no such curve, though single readings can be large; an effect the other way counts as inactive or inconclusive.

How the values were obtained:
[1] = target: Endonuclease 4 (Escherichia coli (strain K12)) (UniProt P0A6C1); experiment: Counterscreen for APE1 Inhibitors: qHTS Validation Assay for Inhibitors of Endonuclease IV (AID 1708)
In short: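 qHTS concentration-response format; LOPAC1280 tested under APE1-screen conditions. 2 nM enzyme, 15 min compound preincubation at RT, then 50 nM TAMRA/BHQ-2 abasic substrate; kinetic fluorescence read, three reads at 60 s intervals.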

[2] = qHTS for differential inhibitors of proliferation of Plasmodium falciparum line 7G8 (AID 1815);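 also: parasite growth measured after three days of incubation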; also: potency is read from the fitted curve at half-maximal effect
[3] = qHTS Assay for Modulators of Human Peripheral Myelin Protein 22 (PMP22) Expression/Activity (AID 1967; active = well fitted curve in the direction sought with a large enough effect in the signal ratio; the % refers to the signal ratio)
In short: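 Quantitative HTS in a mouse Schwann cell line expressing dual click beetle luciferases: Pmp22 promoter (green) and control EF-alpha promoter (red). After 24h treatment, corrected green/red signal ratio gave %Activity relative to untreated cells.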

[4] = target: Ferritin light chain (Equus caballus) (UniProt P02791); experiment: qHTS Validation Assay for Identification of Novel General Anesthetics (AID 2323)
Sequence of Ferritin light chain (Equus caballus) (P02791 2-175 limits assumed): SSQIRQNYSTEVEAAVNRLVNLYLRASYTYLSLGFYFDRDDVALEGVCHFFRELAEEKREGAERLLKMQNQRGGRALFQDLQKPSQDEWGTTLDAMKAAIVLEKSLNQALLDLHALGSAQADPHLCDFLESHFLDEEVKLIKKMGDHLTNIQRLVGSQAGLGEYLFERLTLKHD
In short: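 Apoferritin from horse spleen (10 uM) was mixed with 1-aminoanthracene at 50% saturation in PBS, then compounds were added. After 10 min at room temperature, fluorescence was read (ex 380 nm, em 535 nm) and normalized to free-probe and complex controls.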

[5] = Validation screen for small molecules that induce DNA re-replication in MCF 10A normal breast cells (AID 463097); also: nearly all actives have a fitted effect of over 60% in size
In short: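 DNA re-replication was detected as a rise in nuclei with elevated Hoechst fluorescence after a 48 hr compound exposure of MCF 10A cells at 37 C.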

[6] = Validation screen for small molecules that induce DNA re-replication in SW480 colon adenocarcinoma cells (AID 504364)
In short: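 250 cells/well; compound pinned in; 48 hr, 37 C, 5% CO2; Hoechst added, 40 min; nuclear fluorescence imaged, 405 ex / 500-530 em; re-replication scored as increase in high-intensity nuclei.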

[7] = target: Rap guanine nucleotide exchange factor 4 (Homo sapiens) (UniProt Q8WZA2); experiment: Confirmatory qHTS for antagonist of cAMP-regulated guanine nucleotide exchange factor 4 (EPAC2) (AID 1645885); also: potency is read from the fitted curve at half-maximal effect; nearly all actives have a fitted effect of over 25% in size
Sequence of Rap guanine nucleotide exchange factor 4 (Homo sapiens) (Q8WZA2 whole entry, looked up): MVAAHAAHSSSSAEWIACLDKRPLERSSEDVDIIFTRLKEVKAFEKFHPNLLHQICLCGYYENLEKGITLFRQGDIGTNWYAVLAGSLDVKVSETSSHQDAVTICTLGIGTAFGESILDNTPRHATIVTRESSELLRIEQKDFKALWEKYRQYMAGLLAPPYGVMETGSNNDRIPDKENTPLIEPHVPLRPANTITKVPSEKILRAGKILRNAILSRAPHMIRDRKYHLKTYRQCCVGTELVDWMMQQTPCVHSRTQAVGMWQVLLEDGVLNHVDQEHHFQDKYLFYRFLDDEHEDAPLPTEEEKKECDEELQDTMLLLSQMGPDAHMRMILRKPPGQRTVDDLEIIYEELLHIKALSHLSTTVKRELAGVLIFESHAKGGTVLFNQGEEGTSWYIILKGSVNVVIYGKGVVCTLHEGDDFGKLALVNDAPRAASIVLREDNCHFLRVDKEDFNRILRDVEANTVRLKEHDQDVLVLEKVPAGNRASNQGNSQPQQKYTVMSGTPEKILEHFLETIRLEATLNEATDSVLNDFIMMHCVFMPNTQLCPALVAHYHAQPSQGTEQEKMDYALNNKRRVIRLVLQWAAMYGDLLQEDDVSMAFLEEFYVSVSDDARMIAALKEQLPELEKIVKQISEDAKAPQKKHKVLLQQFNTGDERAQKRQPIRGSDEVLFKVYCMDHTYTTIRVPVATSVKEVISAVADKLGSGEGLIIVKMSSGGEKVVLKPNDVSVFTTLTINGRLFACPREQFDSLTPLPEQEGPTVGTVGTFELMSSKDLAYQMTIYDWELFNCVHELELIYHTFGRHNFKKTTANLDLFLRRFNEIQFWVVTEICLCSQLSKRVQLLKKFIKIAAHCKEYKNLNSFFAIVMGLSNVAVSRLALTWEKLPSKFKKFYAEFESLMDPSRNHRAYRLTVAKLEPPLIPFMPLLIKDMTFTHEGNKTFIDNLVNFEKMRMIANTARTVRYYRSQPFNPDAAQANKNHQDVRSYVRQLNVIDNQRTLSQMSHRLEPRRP

[8] = NCATS anti-infectives library activity on HEK293 viability as a counter-qHTS vs the C. elegans viability qHTS (AID 1745854);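 also: HEK293 cells exposed to compounds for 24 hr before the viability read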
In short: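 Compounds were acoustically plated (several concentrations, 1:5, final up to 41.7 uM), then 1500 HEK293 cells added per well and incubated 24 hr at 37C, 5% CO2. CellTiter-Glo was added and luminescence read after 10 min.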

[9] = target: RecQ-like DNA helicase BLM (Homo sapiens) (UniProt P54132); experiment: qHTS Validation Assay for Inhibitors of Bloom's syndrome helicase (BLM) (AID 2364)
Sequence of RecQ-like DNA helicase BLM (Homo sapiens) (P54132 whole entry, looked up): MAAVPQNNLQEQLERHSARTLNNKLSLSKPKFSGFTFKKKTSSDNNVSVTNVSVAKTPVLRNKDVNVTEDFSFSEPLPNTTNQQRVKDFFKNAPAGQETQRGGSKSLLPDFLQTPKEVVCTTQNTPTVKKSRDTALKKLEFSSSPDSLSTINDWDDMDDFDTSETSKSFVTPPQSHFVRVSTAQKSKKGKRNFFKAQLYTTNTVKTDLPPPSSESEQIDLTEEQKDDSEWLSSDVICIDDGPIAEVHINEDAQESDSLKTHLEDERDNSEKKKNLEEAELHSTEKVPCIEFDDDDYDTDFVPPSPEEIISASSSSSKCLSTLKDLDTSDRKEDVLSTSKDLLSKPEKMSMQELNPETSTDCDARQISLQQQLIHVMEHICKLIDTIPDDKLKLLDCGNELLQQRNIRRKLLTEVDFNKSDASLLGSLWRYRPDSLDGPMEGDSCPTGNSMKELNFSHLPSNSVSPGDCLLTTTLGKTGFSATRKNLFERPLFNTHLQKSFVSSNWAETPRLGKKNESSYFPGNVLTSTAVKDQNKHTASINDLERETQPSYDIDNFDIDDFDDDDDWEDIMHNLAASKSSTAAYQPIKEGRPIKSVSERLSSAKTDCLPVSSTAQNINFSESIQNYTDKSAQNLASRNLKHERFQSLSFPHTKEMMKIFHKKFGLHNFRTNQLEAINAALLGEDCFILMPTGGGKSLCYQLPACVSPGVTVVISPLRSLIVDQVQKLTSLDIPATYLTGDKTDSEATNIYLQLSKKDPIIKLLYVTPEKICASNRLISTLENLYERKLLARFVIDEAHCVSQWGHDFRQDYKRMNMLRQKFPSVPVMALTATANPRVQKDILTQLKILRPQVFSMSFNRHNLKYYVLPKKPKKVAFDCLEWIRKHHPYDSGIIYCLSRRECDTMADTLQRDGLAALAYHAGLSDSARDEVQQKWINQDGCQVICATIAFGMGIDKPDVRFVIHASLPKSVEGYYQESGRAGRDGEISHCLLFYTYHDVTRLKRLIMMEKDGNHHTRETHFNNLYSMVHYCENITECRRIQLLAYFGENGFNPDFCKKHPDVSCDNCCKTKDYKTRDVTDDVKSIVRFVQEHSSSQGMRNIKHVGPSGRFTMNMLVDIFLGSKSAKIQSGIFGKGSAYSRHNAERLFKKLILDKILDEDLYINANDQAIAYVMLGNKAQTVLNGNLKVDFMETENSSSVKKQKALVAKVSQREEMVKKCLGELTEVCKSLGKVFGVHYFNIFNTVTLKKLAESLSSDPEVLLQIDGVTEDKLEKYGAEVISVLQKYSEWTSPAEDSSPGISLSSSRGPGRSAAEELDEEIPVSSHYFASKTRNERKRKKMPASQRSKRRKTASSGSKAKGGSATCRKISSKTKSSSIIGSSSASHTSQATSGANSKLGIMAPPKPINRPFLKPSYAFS
In short: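 Forked 20-bp duplex substrate (200 nM, TAMRA/BHQ-2) plus 2 mM ATP added after 15 min compound preincubation with 50 nM enzyme, pH 8.0, poly(dI-dC) 2.5 ug/ml. Strand separation followed by fluorescence (525/598 nm) over 2 h, normalized to enzyme-free and DMSO controls.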

[10] = target: ATP-dependent 6-phosphofructokinase (Trypanosoma brucei brucei) (UniProt O15648); experiment: qHTS Assay to Find Inhibitors of T. brucei phosphofructokinase: hit validation (AID 492961);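 also: luminescence reports ADP formed as PFK phosphorylates fructose-6-phosphate with ATP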
Sequence of ATP-dependent 6-phosphofructokinase (Trypanosoma brucei brucei) (O15648 whole entry, looked up): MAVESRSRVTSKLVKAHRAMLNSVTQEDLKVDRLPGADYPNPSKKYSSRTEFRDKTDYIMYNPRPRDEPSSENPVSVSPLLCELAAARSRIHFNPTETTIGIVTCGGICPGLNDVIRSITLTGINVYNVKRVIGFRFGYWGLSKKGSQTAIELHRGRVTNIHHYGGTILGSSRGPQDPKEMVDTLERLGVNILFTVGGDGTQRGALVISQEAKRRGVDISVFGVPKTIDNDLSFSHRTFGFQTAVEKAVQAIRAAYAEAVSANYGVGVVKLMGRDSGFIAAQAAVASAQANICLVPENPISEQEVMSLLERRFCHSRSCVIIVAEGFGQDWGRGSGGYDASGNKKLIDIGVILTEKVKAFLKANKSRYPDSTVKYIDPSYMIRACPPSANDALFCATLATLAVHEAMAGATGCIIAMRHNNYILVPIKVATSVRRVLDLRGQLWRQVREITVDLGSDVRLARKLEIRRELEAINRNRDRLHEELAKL
In short: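 In this biochemical qHTS validation, titrated compounds were tested against 1.25 nM PFK with 0.1 mM ATP and 0.5 mM F6P. Percent activity came from controls lacking or containing enzyme.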

[11] = target: Luciferin 4-monooxygenase (Photinus pyralis) (UniProt P08659); experiment: Biochemical firefly luciferase enzyme assay for NPC (AID 624030);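 also: purified P. pyralis luciferase at 10 nM with luciferin and ATP substrate; nearly all actives have a fitted effect of over 70% in size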
Sequence of Luciferin 4-monooxygenase (Photinus pyralis) (P08659 whole entry, looked up): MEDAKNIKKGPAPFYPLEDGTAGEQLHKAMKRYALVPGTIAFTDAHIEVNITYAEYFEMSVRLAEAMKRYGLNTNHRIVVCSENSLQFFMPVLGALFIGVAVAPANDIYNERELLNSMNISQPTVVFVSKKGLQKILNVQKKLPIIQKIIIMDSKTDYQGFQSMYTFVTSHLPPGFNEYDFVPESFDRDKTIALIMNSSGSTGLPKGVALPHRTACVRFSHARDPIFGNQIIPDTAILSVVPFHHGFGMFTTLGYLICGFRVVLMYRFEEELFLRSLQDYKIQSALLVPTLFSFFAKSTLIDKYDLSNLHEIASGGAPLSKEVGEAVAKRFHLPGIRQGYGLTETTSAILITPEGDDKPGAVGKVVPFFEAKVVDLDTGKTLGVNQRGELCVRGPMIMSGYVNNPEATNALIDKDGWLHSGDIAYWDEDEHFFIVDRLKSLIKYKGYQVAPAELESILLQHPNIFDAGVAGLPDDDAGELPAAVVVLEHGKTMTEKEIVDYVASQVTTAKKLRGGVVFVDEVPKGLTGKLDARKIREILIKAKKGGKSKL
In short: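 Direct inhibition of firefly luciferase enzyme (10 nM final, 50 mM Tris Acetate) assessed by luminescence within 5 minutes. Percent activity scaled between DMSO and PTC124 positive control, with concentration-effect curves classified by fit quality and response.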

[12] = qHTS profiling for inhibitors of Plasmodium falciparum proliferation (AID 504749); also: potency is read from the fitted curve at half-maximal effect; as to all read-outs here: nearly all actives have a fitted effect of over 60% in size; conditions: P. falciparum in erythrocytes, SYBR Green DNA, 72 h; for activity, negative = inhibition: at 12.8 µM (top of the series)
In short: (§1)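 Infected RBCs, 0.3% parasitemia/2.5% Hct final; cpd 72 h, 37 C, 5% CO2; lysis buffer with saponin/triton/SYBR Green I, o/n RT dark; FI 485/535; norm. to artemisinin (0.29 uM) and DMSO.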

3D7 = experiment: as above; conditions: P. falciparum in erythrocytes, SYBR Green DNA, 72 h; series mostly up to 12.8 µM
In short: as §1

CP191 = experiment: as above; conditions: P. falciparum in erythrocytes, SYBR Green DNA, 72 h; series mostly up to 12.8 µM
In short: as §1

CP201 = experiment: as above; conditions: P. falciparum in erythrocytes, SYBR Green DNA, 72 h; series mostly up to 12.8 µM
In short: as §1

CP286 = experiment: as above; conditions: P. falciparum in erythrocytes, SYBR Green DNA, 72 h; series mostly up to 12.8 µM
In short: as §1

DFO2036 = experiment: as above; conditions: P. falciparum in erythrocytes, SYBR Green DNA, 72 h; series mostly up to 12.8 µM
In short: as §1

PC49 = experiment: as above; conditions: P. falciparum in erythrocytes, SYBR Green DNA, 72 h; series mostly up to 12.8 µM
In short: as §1

[13] = target: Cytochrome P450 2C9 (Homo sapiens) (UniProt P11712); experiment: qHTS Assay for Inhibitors and Substrates of Cytochrome P450 2C9 (AID 883); also: nearly all actives have a fitted effect of over 60% in size; also: potency is read from the fitted curve at half-maximal effect
Sequence of Cytochrome P450 2C9 (Homo sapiens) (P11712 whole entry, looked up): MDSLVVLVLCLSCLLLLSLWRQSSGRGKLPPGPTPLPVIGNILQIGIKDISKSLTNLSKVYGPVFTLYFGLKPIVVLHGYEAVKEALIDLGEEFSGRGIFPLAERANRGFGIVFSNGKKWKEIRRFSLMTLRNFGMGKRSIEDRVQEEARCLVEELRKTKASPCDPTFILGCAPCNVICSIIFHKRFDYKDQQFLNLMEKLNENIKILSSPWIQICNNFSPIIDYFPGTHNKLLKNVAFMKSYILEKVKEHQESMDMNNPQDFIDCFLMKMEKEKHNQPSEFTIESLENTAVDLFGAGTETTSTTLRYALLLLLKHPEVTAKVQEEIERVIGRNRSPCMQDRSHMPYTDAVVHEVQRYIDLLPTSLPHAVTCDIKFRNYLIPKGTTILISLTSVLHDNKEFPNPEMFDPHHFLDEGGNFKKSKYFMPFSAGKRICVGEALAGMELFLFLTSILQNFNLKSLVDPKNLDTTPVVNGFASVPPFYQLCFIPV
In short: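 Inhibition of CYP2C9 is scored as loss of luminescence, with 57uM sulphaphenazole defining 100% inhibition. Substrate Luciferin-H is used at 100uM, equal to its KM; enzyme at 10nM in 25mM KPO4, 60 min at 37C with NADPH regeneration.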

[14] = target: Glutathione peroxidase 1 (Homo sapiens) (UniProt P07203); experiment: Primary qHTS Assay for Inhibitors of Recombinant Selenoprotein Glutathione Peroxidase 1 (GPX1) (AID 1845191); conditions: outcome: dose series up to 48.8 µM unless noted; also: nearly all actives have a fitted effect of over 65% in size
Sequence of Glutathione peroxidase 1 (Homo sapiens) (P07203 whole entry, looked up): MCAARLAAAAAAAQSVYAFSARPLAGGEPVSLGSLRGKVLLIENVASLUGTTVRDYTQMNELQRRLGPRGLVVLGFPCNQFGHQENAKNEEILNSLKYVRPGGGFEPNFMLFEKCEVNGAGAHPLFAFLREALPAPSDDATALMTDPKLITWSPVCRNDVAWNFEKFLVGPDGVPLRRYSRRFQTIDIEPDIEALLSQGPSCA
In short: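 10 nM GPX1 + cpd, 30 min RT; start w/ 1 mM GSH, 0.5 mM cumene hydroperoxide, 0.5 mM NADPH, 100 nM GR, 0.01% BSA; buffer 50 mM Tris-HCl pH 7.5, 2 mM EDTA, 150 mM NaCl; Fl 340/450, 0 & 15 min.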

SMILES: CNC(=O)[C@H]1O[C@@H](n2cnc3c(N)ncnc32)[C@H](O)[C@H]1O
- outcome [1]: inactive
- Potency [2]: inactive
- outcome [3]: inactive
- outcome [4]: inactive
- outcome [5]: inactive
- outcome [6]: inactive

SMILES: CCC(=O)OC1CCC2C3CCc4cc(O)ccc4C3CC[C@]12C (stereo not given in full)
- Potency [7]: 49.4 µM (active)

SMILES: COc1cc(C)c(C(=O)Oc2cc(C)c(C(=O)O)c(O)c2C)c(OC)c1C
- Potency [7]: 49.4 µM (active)

SMILES: COc1ccc(-c2cc(=O)c3c(OC)c(OC)c(OC)c(OC)c3o2)cc1OC
- outcome [8]: inactive

SMILES: C[C@@H](Oc1ccc(Oc2cnc3ccc(Cl)cc3n2)cc1)C(=O)O
- outcome [1]: inactive
- outcome [9]: inactive

SMILES: CC#C[C@]1(O)CC[C@H]2C3CCC4=CC(=O)CCC4=C3[C@@H](c3ccc(N(C)C)cc3)C[C@@]21C (stereo not given in full)
- Potency [2]: 3.98 µM (active)

SMILES: Nc1ncnc2c1ncn2[C@@H]1O[C@H](COP(=O)(O)OP(=O)(O)OP(=O)(O)OP(=O)(O)OC[C@@H]2O[C@H](n3cnc4c(N)ncnc43)[C@@H](O)[C@@H]2O)[C@H](O)[C@H]1O
- outcome [3]: inactive
- outcome [4]: inactive
- outcome [9]: inactive
- outcome [5]: inactive
- outcome [6]: inactive

SMILES: CN1CCc2c(cc(O)c(O)c2Cl)C(c2cccc(Cl)c2)C1 (stereo not given)
- outcome [1]: inactive
- Potency [2]: 5.01 µM (active)
- outcome [9]: inactive
- outcome [5]: inactive
- outcome [6]: inactive

SMILES: COc1cc2c3cc1Oc1c(OC)c(OC)cc4c1[C@@H](Cc1ccc(O)c(c1)Oc1ccc(cc1)C[C@@H]3N(C)CC2)N(C)CC4
- outcome [8]: inactive

SMILES: Cc1cc(/C=C\c2ccc3cc(N(C)C)ccc3[n+]2C)c(C)n1-c1ccccc1
- outcome [10]: inactive
- outcome [11]: inactive
- Potency ([12]; parasite line A): 1.58 µM (active)
- Potency ([12]; parasite line B): 1.58 µM (active)
- Potency (3D7): 0.891 µM (active)
- Potency (CP191): 1.41 µM (active)
- Potency (CP201): 3.22 µM (active)
- Potency (CP286): 0.355 µM (active)
- Potency (DFO2036): 1.78 µM (active)
- Potency (PC49): 3.16 µM (active)

SMILES: C=C[C@](C)(O)CCC1C(=C)CC(OC(C)=O)C2C(C)(C)CCCC12C (stereo not given in full)
- Potency [7]: 11.1 µM (active)

SMILES: Nc1ncnc2c1nc(Br)n2C1O[C@H]2COP(=O)(O)O[C@@H]2C1O (stereo not given in full)
- outcome [1]: inactive
- outcome [4]: inactive
- outcome [9]: inactive
- outcome [5]: inactive
- outcome [6]: inactive

SMILES: COc1ccc(/C=C/C(=O)O)cc1OC
- outcome [8]: inactive

SMILES: CN(C)CCCO[C@H]1C([C@H](O)CO)O[C@@H]2OC(C)(C)O[C@@H]21 (stereo not given in full)
- outcome [1]: inactive
- Potency [2]: inactive
- outcome [3]: inactive
- outcome [4]: inactive
- outcome [9]: inactive
- outcome [5]: inactive
- outcome [6]: inactive

SMILES: COc1ccccc1-c1ccc2ncnc(NCc3ccccc3)c2c1
- Potency [13]: 0.501 µM (active)

SMILES: CC(C)=CCC/C(C)=C/CC/C(C)=C/CC/C(C)=C/CC/C(C)=C/CC/C(C)=C/CC/C(C)=C/CC/C(C)=C/CC/C(C)=C/CO
- outcome [8]: inactive

SMILES: NC(=NCc1ccc(Cl)c(Cl)c1)NC(=O)c1nc(Cl)c(N)nc1N
- Potency [2]: 0.562 µM (active)
- outcome [4]: inactive
- outcome [9]: inactive

SMILES: COC(=O)c1c(C)c2c(c(C)c1O)OC(=O)c1c(C)c(Cl)c(O)c(Cl)c1O2
- Potency [7]: 2.48 µM (active) and 2.21 µM (active)

SMILES: Cc1ccccc1-c1nc(N2CCOCC2)c2ccccc2n1
- activity change, negative = inhibition [13]: 14.3% [at 2.29 µM] (inactive)

SMILES: COc1ccccc1CNc1ncnc2ccc(-c3ccccc3OC)cc12
- Potency [13]: 0.794 µM (active)

SMILES: COc1cccc(-c2ccc3ncnc(NCCc4c[nH]c5ccc(OC)cc45)c3c2)c1
- Potency [13]: 0.398 µM (active)

SMILES: CN(C)CC/C=C1\c2ccccc2CSc2ccccc21
- outcome [10]: inactive
- outcome [11]: inactive
- outcome [14]: inactive
- activity, negative = inhibition ([12]; parasite line A): 4.44% (inactive)
- activity, negative = inhibition ([12]; parasite line B): 2.26% (inactive)
- Potency (3D7): inactive
- Potency (CP191): inactive
- Potency (CP201): inactive
- Potency (CP286): inactive
- Potency (DFO2036): inactive
- Potency (PC49): inactive

SMILES: COc1cc2c(cc1OC)C1Cc3ccc(OC)c(OC)c3CN1CC2 (stereo not given)
- outcome [14]: inactive

SMILES: CC12CC[C@@H]3c4ccc(OS(=O)(=O)O)cc4CC[C@H]3C1CCC2=O (stereo not given in full)
- outcome [11]: inactive
- outcome [14]: inactive

SMILES: CC(C)N1CCN(c2ccc(OC[C@@H]3CO[C@@](Cn4cncn4)(c4ccc(Cl)cc4Cl)O3)cc2)CC1
- outcome [10]: inactive
- outcome [11]: inactive
- outcome [14]: inactive
- activity, negative = inhibition ([12]; parasite line A): 5.81% (inactive)
- Potency (3D7): inactive
- Potency (CP191): inactive
- Potency (CP201): inactive
- Potency (CP286): inactive
- Potency (DFO2036): inactive
- Potency (PC49): inactive
